Assay results: PubChem BioAssay (NCI)
About 79,000 compounds went through this panel and 15% of them were active in at least one assay; those are over-represented in the sample as a whole. Unmarked numbers belong to inactive results. Calls of active or inactive are those of the source. No stated cut-off is given here; in the data, active means growth inhibition above about 70%; inactive means the rest.

What was measured:
[1] = NCI Yeast Anticancer Drug Screen. Data for the rad50 strain (AID 155);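 further: 0% = growth of vehicle-only cultures of the same strain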; conditions: S. cerevisiae rad50 strain growth inhibition; at 50.0 µM; active compounds read high
Outline: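 Growth of the mutant yeast was measured after compound exposure and referenced to vehicle-treated cultures.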

[2] = NCI Yeast Anticancer Drug Screen. Data for the mec2-1 strain (AID 157); conditions: S. cerevisiae mec2-1 strain, at 50.0 µM, active compounds read high
Outline: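 Cells of the genetically defined mec2-1 yeast strain are incubated with test compound. Inhibition of growth is calculated against vehicle-treated controls.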

[3] = NCI Yeast Anticancer Drug Screen. Data for the sgs1 mgt1 strain (AID 161);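 further: 0% = growth of cultures given vehicle only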; conditions: S. cerevisiae sgs1 mgt1 strain, at 50.0 µM, active compounds read high
Outline: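 Read-out: growth inhibition vs vehicle controls. Cells: mutant yeast strain deficient in DNA damage repair.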

[4] = NCI Yeast Anticancer Drug Screen. Data for the cln2 rad14 strain (AID 165);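 further: 0% = growth equal to vehicle treated cultures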; conditions: S. cerevisiae cln2 rad14 strain, at 50.0 µM, active compounds read high
Outline: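 The screen exposed genetically defined yeast (cln2 rad14) to test compounds and scored growth inhibition relative to vehicle-treated controls.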

[5] = NCI Yeast Anticancer Drug Screen. Data for the bub3 strain (AID 167); conditions: S. cerevisiae bub3 mutant strain, at 50.0 µM, active compounds read high
Outline: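 Whole-cell yeast assay. The mutant strain was incubated with compounds, and growth inhibition was determined by comparison with vehicle-treated cells.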

[6] = NCI Yeast Anticancer Drug Screen. Data for the mlh1 rad18 strain (AID 175); conditions: S. cerevisiae mlh1 rad18 strain growth inhibition; at 50.0 µM; active compounds read high
Outline: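 Compound-treated yeast growth, normalised to vehicle controls. Strain bears defined DNA repair mutations.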

Row | SMILES | growth inhibition [1] | growth inhibition [2] | growth inhibition [3] | growth inhibition [4] [%] | growth inhibition [5] | growth inhibition [6]
1 | Cc1ccc(N2C(=O)/C(=C3\Sc4c(nc(C)n(C)c4=O)N3c3ccccc3)SC2=S)cc1 | -20.9% | -31.4% | -7.3% | -58.5 | -32.5% | -26.8%
2 | Nc1nc(C=O)c(CCc2ccccc2)c(=O)[nH]1 | 6.8% | 8.95% | -7.8% | -28.7 | -11% | -12.4%
3 | Cc1c(C(=O)CC(=O)C(=O)Nc2ccccc2C(F)(F)F)[n+](=O)c2ccccc2n1[O-] | 5.4% | 8.05% | -9.4% | 16.9 | 3.55% | -6.45%
4 | NC(=O)c1ccccc1NC(=O)Nc1ccc(Cl)cc1 | -3.6% | 20.8% | 13.8% | -15.3 | 21.5% | 27%
5 | CCOC(=O)/C=C1\CCCC12OCCO2 | 29.2% | -3.65% | 3.1% | 19.2 | -5.75% | -6.1%
6 | C=CCCCCCCCCC(=O)NC(C)C(C)(C)C (configuration not stated) | 29.9% | 19.8% | 14.7% | 39 | 27.3% | 25.5%
7 | COc1c2occc2cc2ccc(=S)oc12 | 13.2% | -10.4% | 7.35% | -4.6 | -19.9% | 23.1%
8 | O=C(O)CCNc1cccs1 | -19.6% | -1.75% | -26.5% | -63.8 | -4.85% | -19.9%
9 | O=C1/C(=C/c2ccccc2)CCCC/C1=C\c1ccccc1 | 27.9% | 31% | 40.5% | -1.9 | 9.75% | 15.9%
10 | CN(C=O)c1ccc([N+](=O)[O-])cc1 | 7.1% | -6.5% | -7.15% | 5.7 | 1.4% | -3.4%
11 | Brc1cc2[nH]c(-c3ccccc3)c(Br)c2c(Br)c1Br | 59% | 36.5% | 68.5% | 39.2 | 14.3% | 69%
12 | CC1=CC(CO)C2C(=O)NC(=O)C2C1C (configuration not stated) | 7.2% | -6.15% | -9.75% | -39.5 | -17.1% | 7.7%
13 | COC(=O)/C(=C/c1ccc(OC)cc1)C(C(=O)O)=C1CCCCC1 | 20.2% | 9.95% | 7.35% | 9.75 | 2.25% | -8.9%
14 | O=C1c2ccccc2-c2nc(-c3ccccc3)cc3c2c1nc1ccccc13 | 79% (active) | 51.7% | 67.2% | 64.8 | 75% (active) | -7.15%
15 | O=C(NCCN1CCCCC1)c1ccc(Br)cc1 | -15.2% | -16.4% | -12.6% | -6 | -18.9% | -47.1%
16 | Cc1cc(NC(=O)N(CCCl)N=O)c(C)cc1NC(=O)c1ccccc1 | 24.5% | -22.5% | 40.5% | -3.4 | -0.5% | 55.2%
17 | Nc1nc(N)nc(-c2ccco2)n1 | -15.1% | -6.6% | -27.1% | -81.8 | -0.85% | -5.2%
18 | CCc1cccc(C)c1NC(=O)CCc1nnc2s/c(=C\c3cccc4ccccc34)c(=O)n12 | 25.6% | 16.5% | 19.8% | 24.5 | 2.1% | 33.2%
19 | O=C1NC(Cc2ccccc2)C(=O)N2CCCC12 (configuration not stated) | 2.55% | -6.75% | -12.2% | -18.1 | -1.15% | 3.35%
20 | Nc1ccccc1C(=O)/C=C/c1c(O)ccc2ccccc12 | 29.6% | 9.5% | 10.2% | 15.9 | 21.1% | 34.3%
21 | Oc1c(Cl)cc(Cl)cc1C=Nc1cc(C(F)(F)F)ccc1N1CCc2ccccc2C1 | 53.5% | 0.25% | 50% | 14.4 | 42.8% | 39.6%

Row | SMILES | growth inhibition [1] | growth inhibition [2] | growth inhibition [3] | growth inhibition [4] [%] | growth inhibition [5] | growth inhibition [6]
22 | C=CCCCCCCCCC(=O)N1CCN(C)CC1 | 46.1% | -14% | 9.1% | 16.6 | -5.25% | 27.6%
23 | Cc1c2occc2cc2c1oc(=O)c1cnccc12 | 0.95% | -0.15% | 1.85% | 21.2 | -4.95% | 14.9%
24 | O=C(O)COc1ccc(C(=O)/C(SS/C(C(=O)c2ccc(OCC(=O)O)c(Cl)c2Cl)=C2\C=C(c3ccc(F)cc3)SS2)=C2/C=C(c3ccc(F)cc3)SS2)c(Cl)c1Cl | -35% | -28.4% | -14.2% | 1.8 | -22.3% | 83.7% (active)
25 | Nc1ncnc2c1ncn2CCC(COCc1ccccc1)COCc1ccccc1 | 40.8% | 0.4% | 50.8% | -10 | 4.6% | 11.7%
26 | O=[N+]([O-])c1ccc(S(=O)c2ccc(Cl)cc2)c2c1no[n+]2[O-] (configuration not stated) | 98.5% (active) | 99.4% (active) | 98.7% (active) | 32 | 76.1% (active) | 99.2% (active)
27 | O=C(O)CCCN1CCCCC1 | -22.1% | -32.4% | -30.2% | -4.7 | -63.9% | 8.8%
28 | c1ccc(N=C2SC(c3ccccc3)CN2C23CC4CC(CC(C4)C2)C3)cc1 (configuration not stated) | -18.4% | -6.5% | -38% | -64.5 | -1.2% | -9.8%
29 | COC(=O)C1(Cc2ccc3c(c2)CCC3)Cc2cc3c(cc2C1)CCC3 | -16.1% | 15.7% | -40.2% | 15.8 | -0.35% | -21.6%
30 | CCN1N=Nc2ccccc2NC1=O | 18.1% | 9.85% | 8.45% | 4.5 | -13.1% | -25.3%
31 | CNc1ncnc2c(C3OC(CO)C(O)C3O)[nH]nc12 (configuration not stated) | 16% | 10.8% | 6.6% | 20.8 | -0.8% | 13.4%
32 | COc1cccc(C(=O)O)c1Cc1cccc2ccccc12 | 1.25% | -6.7% | 10.3% | 27.2 | -0.4% | 25.1%
33 | O=C(O)/C=C/C(=O)Nc1ccc(Cl)cc1C(=O)c1ccccc1 | 24.6% | 9.1% | 33% | 0.4 | 14.6% | 20.8%
34 | NC(CSS(=O)(=O)O)=NCC1CC2CCC1C2 (configuration not stated) | 3.25% | 6.2% | -3.85% | 6.95 | 4.4% | 12.3%
35 | COc1ccc(C2CC2c2ccc(C#N)cc2)cc1 (configuration not stated) | 7.05% | -6.4% | -1% | -40.6 | 6.25% | -22.8%
36 | Cn1c2ccccc2c(=S)c2c(O)cc3c(c21)C=CC(C)(C)O3 | 28.8% | 6.3% | -0.7% | 22.9 | 9.85% | 21.6%
37 | CC(c1ccccc1)C(C)c1ccccc1 (configuration not stated) | 12.7% | -10.2% | -16.6% | -72.5 | 7.6% | -8.65%
38 | CCCCCCCC(=O)NN | -20.9% | -27.6% | -12.9% | -4.7 | -11.9% | 10.3%
39 | O=[N+]([O-])c1ccc2nc(NCCCO)c3ccccc3c2c1 | 8.2% | 11.3% | 3.85% | -0.9 | 12.1% | 12.1%
40 | Cc1ccc2c(c1)C(c1cccc3ccccc13)OC2=O (configuration not stated) | 21.6% | 1.65% | 40.2% | 33.3 | 14.2% | 29.4%
41 | CC(C)(N)C(=O)N[C@@H]1C(=O)N2[C@@H]1SC(C)(C)[C@@H]2C(=O)O | 8.4% | 3.55% | -19.2% | -0.95 | 5.9% | 4%
42 | CCOC(=O)c1c(NNc2ccccc2)nc2ccccc2c1-c1ccccc1 | 25.1% | -2.05% | 11.1% | 22.4 | -10.3% | -1.7%
